Laboratory results as given in ChEMBL document CHEMBL4513216, “Probing the Open Global Health Chemical Diversity Library for Multistage-Active Starting Points for Next-Generation Antimalarials” (ACS Infect Dis, 2020).
The whole screen tested about 69,000 compounds, of which about 8,600 (12%) showed an effect of 50% or more. The sample as a whole holds a higher share of strong results than the screen did.

tested on: Plasmodium berghei; test: Screen against P. berghei liver stage (PbLuc), transformed with Luciferase, at 10uM; assay type: functional, HepG2; settings: tested at 10 uM

Structure (SMILES)	INHIBITION [%]
Fc1ccc(CNCC2OCCc3cn(CC4CC4)nc32)cc1 (stereo not given)	46.6
CC(C)CCn1c(=O)n(CCn2cccc2)c2cc(C(=O)O)cnc21	36.7
Cc1c(C(=O)N2CCNC(=O)C2)sc2nc[nH]c(=O)c12	20.6
Cc1nc(Nc2cnccn2)cc(C2CCCN2C2CCOCC2)n1 (stereo not given)	25.6
c1cncc(N2CCCC3(CCN(CC4CCCO4)CC3)C2)c1 (stereo not given)	3.58
CC(=O)c1ccc(F)cc1-c1cc(NCCO)nc2[nH]ccc12	-110
Cc1cccc(C(C(=O)NCc2nc(-c3ncccn3)no2)N(C)C)c1 (stereo not given)	56.3
CN(Cc1ccco1)[C@@H]1CN(Cc2cccs2)C[C@@H]2CCCO[C@@H]21	31.4
COc1ccc2c(ccn2CCC(=O)Nc2nc[nH]n2)c1	29.9
Cc1cc(=O)[nH]c(-n2nc(C)c(CCC(=O)NCC(C)C)c2C)n1	11.3
CCn1cc(NC(=O)C2CCN(Cc3noc(C4CC4)n3)CC2)cn1	18.2
Cn1cc(-c2nnc3sc(C4CC4)nn23)cn1	0.87
Cc1cnc(N2CCC3(CC2)CC3CNC(=O)C2CCC2)nc1 (stereo not given)	50.7
CCn1cc2c(n1)C(COCC1CC1)CN(C(=O)c1ccco1)C2 (stereo not given)	-78.9
CCOC(=O)Cc1csc(NC(=O)c2ccc(=O)[nH]n2)n1	18.4
COc1cc(Br)c(CNC2CCCNC2=O)cc1OC (stereo not given)	36.5
Cc1[nH]c2ccccc2c1CCNc1ncnc2c1CCNCC2	72.1
Cn1cc(CCC(=O)NC(c2ccc(F)cc2)C(F)(F)F)cn1 (stereo not given)	-4.52
O=C(c1sccc1C1CC1)N1CCN(c2cnccn2)CC1	44
CC(CCn1cccn1)Nc1ccc(-c2nccn2C)nn1 (stereo not given)	48.5
CCNC(=O)[C@@H]1C[C@@H](NC(=O)c2cccn2C)CN1CCCSC	-7.7
O=C(Cc1cccc2ccccc12)N1CCC(Nc2cccnn2)CC1	-9.76

Structure (SMILES)	INHIBITION [%]
C=C(C)COc1ccc(C(CC(=O)OC)c2oc(C)cc(=O)c2O)cc1 (stereo not given)	-24.7
Cc1nccn1CCCN1CCC(c2nccn2CC2CCC2)CC1	60.2
CC(C)n1cnc2c(N3CCCC3)nc(C3CCNCC3)cc21	-3.52
CCn1cc(CN2CCCN(C(=O)c3cc(C)no3)CC2)cn1	25.4
Cc1ccc(CNC(=O)CN2C=Nc3ccccc3S2(=O)=O)s1	22.3
N[C@H]1CN(S(=O)(=O)N2CCCC2)C[C@@H]1c1ccccc1	44.2
Cc1ccc(-c2nc(CNCC3CN(C)CCO3)co2)cc1 (stereo not given)	-12.2
COc1cccc(Nc2nc(C3CCCNC3)c3sc(C)c(C)n23)c1 (stereo not given)	11.65
CCS(=O)(=O)c1ccc(N2CCC(NC(=O)CCC(C)C)CC2)cc1	42.6
CN(Cc1cncnc1)[C@@H]1CN(C(=O)c2ccco2)[C@@H]2CCCO[C@H]12	26.7
CN(C)S(=O)(=O)c1csc(C(=O)N2CCSCC2)c1	65.6
CNC(=O)[C@@H](c1ccccc1OC)N1CCC[C@H]1C(=O)NC1CC1	35.4
CC(C(=O)NN1CCOCC1)n1nc(C(F)(F)F)c(Cl)c1C1CC1 (stereo not given)	74.1
CC(=O)N1CCc2nc(N3CCCC3)nc(C)c2C1	34.6
CCOCc1ncn2c1CN(S(=O)(=O)c1ccc(C)cc1)CC2	-51.9
CN(C)C(=O)COCc1nnc2n1CCN(Cc1ccsc1)C2	39.4
Fc1ccc(OCCNC2CCN(Cc3ccncc3)CC2)c(F)c1	61.3
COCCCN1Cc2cccc(NC(=O)C(C)(C)C)c2C1	-21.1
CN(C)c1ccc(C(=O)N2CCC(c3n[nH]c(C4CC4)n3)CC2)cc1	2.97
c1cnc(Nc2ccc(C3CCCCN3Cc3ccncc3)cn2)nc1 (stereo not given)	23.3
Cc1nc(Nc2nnc(C)s2)cc(C2CCCN2)n1 (stereo not given)	-24.595
COc1ccc(OC)c(CNCc2ccnc(N3CCCCC3)c2)c1	10.6

Structure (SMILES)	INHIBITION [%]
CSCC(=O)N1CCCC(c2cc(C)[nH]n2)C1 (stereo not given)	28
O=C(NCc1ccco1)Nc1cccc(S(=O)(=O)C(F)F)c1	42.4
N#Cc1ccccc1OCCN1CCC(N2CCNC2=O)CC1	24
Cc1cc(S(=O)(=O)N2CCCc3cc(Br)ccc32)sc1C(=O)O	54.3
c1ccc(OC[C@H]2CCC[C@]23CN(Cc2nccs2)CCO3)nc1	38.7
CCC(CO)N(CC=C(C)C)Cc1ccsc1 (stereo not given)	55
Cc1n[nH]c(C)c1NC(=O)CN1CCCC1c1noc(C2CC2)n1 (stereo not given)	26.5
COc1ccc(CN(Cc2ccccn2)Cc2cncn2C)cc1	23.9
CC(=O)c1ccc(N2CCCC(CO)(Cc3ccccc3C)C2)nc1 (stereo not given)	75.6
Cc1nn(C)c(Oc2cccc(F)c2)c1NC(=O)C1CCCO1 (stereo not given)	29.8
Fc1cnc(N2CCCn3c(CN4CCOCC4)nnc3C2)nc1	-16.9
Cc1noc(C(C)N2CCN(CCN3CCCC3=O)CC2)n1 (stereo not given)	-29.1
CC(C)(NC(=O)c1cnc(-c2ccccc2F)s1)C(N)=O	-8.9
COc1ccc(CNC(=O)NC(C)(C(=O)O)c2ccco2)cc1F (stereo not given)	53.9
CC(Oc1ccccc1)C(=O)N1CCCN(Cc2nccn2C)CC1 (stereo not given)	54.4
CC(C)N(C)Cc1cn2c(n1)CN(Cc1ccsc1)CC2	-14.9
Cn1ccnc1C(=O)N1C[C@@H]2CCN(c3cnccn3)C[C@@H]2C1	31.2
C[C@@H]1CN(C(=O)[C@H]2CCCO2)C[C@]12CCN(c1ccsc1)C2=O	49.7
CN(C)c1cc(N(C)Cc2cc(C(C)(C)C)n[nH]2)ncn1	-82.7
O=C(O)[C@@H]1CN(C(=O)c2ccc(F)c(F)c2)C[C@H]1c1cccc(F)c1	65.7
Cc1cc(C)n(Cc2ccc(-c3noc(C(=O)NCCCO)n3)cc2)n1	33
Cc1cc(N2CCOC(c3ccccn3)C2)nc(N)n1 (stereo not given)	2.6925

Structure (SMILES)	INHIBITION [%]
FC(F)(F)Oc1ccc(-c2noc([C@@H]3Cc4nc[nH]c4CN3)n2)cc1	64.8
Cc1cc(C)c2c(NCC3(O)CCCCC3)ncnc2n1	36.6
CCN1CC(C(=O)NCCc2csc(-c3ccncc3)n2)CCC1=O (stereo not given)	1.86
Cn1cc(CN2C[C@@H]3OCCN(c4ncccn4)[C@@H]3C2)cn1	83.5
COC(C)(C)C(=O)N1CCC(c2cc(CN(C)C)n(C)n2)CC1	-42.1
COc1c(CNCCc2c[nH]c3ccccc23)c(C)nn1C	30.1
O=C(NCC(=O)N1CCCC1Cc1cccc(F)c1)c1ccccn1 (stereo not given)	-6.51
O=C(O)c1ccnc(SCC(F)(F)F)c1	57
CCc1nc(C(=O)N(C)CC(=O)N(C)C)nn1-c1ccccc1Cl	27.9
Cc1cccc(-c2noc(CN3CCCC3Cn3cncn3)n2)c1 (stereo not given)	19.4
COCCN1CCCC1c1nccnc1Nc1nc(C)cs1 (stereo not given)	16.9
Cn1nnc2c1CCN(CC1CC1)C2COCc1ccccc1 (stereo not given)	39.8
Cc1nonc1OCCNC(=O)CCCc1ccc(Cl)cc1	57.8
O=C(Cc1cccc(F)c1)N1C[C@H]2CN(Cc3cccnc3)C[C@H]2C1	0.112
COc1cc2nc(NCCN3CCNC3=O)cc(C)c2cc1OC	-13.4
Cc1cnn(C2CCCN(C(=O)c3cn(-c4ccccc4)nc3C)C2)c1 (stereo not given)	-42.3
Cc1nc(-c2c(-c3ccccc3)ncn2CCCN2CCOCC2)c[nH]1	27.6
O=C(c1cc[nH]n1)N(Cc1ccccc1)CC1CCC1	72.3
O=C1CCC2(CCCN(Cc3nccs3)C2)N1CC1CC1 (stereo not given)	36.9
CS(=O)(=O)N1CCc2ccc(=O)n(CCN3CCCC3)c2CC1	46.4
Cc1ccc(C(=O)NS(=O)(=O)c2ccccc2Br)c(=O)[nH]1	44.1
Cc1cc(CNC(=O)Cc2c(C)nc3cc(=O)[nH]n3c2C)no1	31.1

Structure (SMILES)	INHIBITION [%]
CCC1c2ccsc2CCN1Cc1cc2c(cc1OC)OCCO2 (stereo not given)	69.4
c1cnnc(NCC2CN(Cc3ccon3)CCO2)c1 (stereo not given)	50.5
CC1CN(C)CCN1Cc1cccc(C(=O)N(C)C)c1 (stereo not given)	-32
CC(C)Oc1ncnc2c1CCN(Cc1ccoc1)CC2	8.85
Cc1nnc(CN(CCc2ccccc2)C2CCN(C)CC2)s1	4.12
Cc1cnnn1Cc1nnn2c1CN(Cc1cccs1)CCC2	45.8
CCN(C)c1ccc(CNC(=O)c2cc(C(N)=O)cs2)cc1F	-59.2
CC[C@H](C)[C@H](N)C(=O)N1CC(=O)c2sc(NCc3ccccc3)nc2C1	61.9
Cn1ccc2c(C(=O)N3CCCC(c4nnc[nH]4)C3)cccc21 (stereo not given)	-66.9
COc1ncnc2c1CCN(C(=O)NCc1cccc(F)c1)CC2	17.2
Cc1cc(C)n(CC(C)NCc2nncn2C2CCCCC2)n1 (stereo not given)	-47.9
CN1CC[C@]2(CN(CC3CC3)C[C@H]2c2ccccc2)C1=O	52.4
CN(C)c1cc(CNC(=O)Nc2nncs2)ccn1	-2.19
Cc1noc(C)c1-c1cncc(C2CCCN2Cc2ncccc2F)n1 (stereo not given)	1.5
Cc1ccoc1C(=O)NCCOc1ncc(Cl)cc1Cl	52
Cc1ncc(CN2CCc3c(nc(-c4ccccn4)[nH]c3=O)C2)n1C	31.6
O=S(=O)(C1CC1)N1CCC2(CC1)CN(Cc1nccs1)CCO2	23.3
CC(C)c1ccc(O)c(C(=O)NC2CCN(c3ncccn3)CC2)c1	0.643
CC(C)Cc1ncc2c(n1)CN(c1cc(NCCO)nc(N)n1)C2	27.7
COCCn1nc(C(=O)N(C)Cc2ccc3ccccc3c2)ccc1=O	43.4
O=C(NCc1cccs1)[C@]12COC[C@H]1CN(c1ncccn1)C2	2.41
Cc1c(C2CCCN(C(=O)Cc3ccccn3)C2)n2c(nc1=O)CCC2 (stereo not given)	34.1
